This is part of a sample that, as a whole, favours compounds with a hit. Of some 83,000 tested, about 20% had one in any assay.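 Step 1: grow cells in 96-well plates. Step 2: add test compound at a single concentration. Step 3: incubate 48 h. Step 4: record percent growth.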 Unmarked numbers belong to inactive results. Active and inactive are the calls of the source.
The compounds below were run on COLO 205 colon (assay: NCI-60 one-dose screen, 48 h (100 = growth as untreated, 0 = no growth, -100 = all killed)). Settings: 10 µM unless noted.
Procedure: Cells are grown in 96 well plates and exposed to the test compound for 48 hours. Compounds are tested at a single concentration, which is 10^-5 M for most compounds. The reported endpoint is percent growth (GI% or GIPRCNT), where numbers from 0 - 100% represent growth inhibition, and numbers from -100% - 0 represent cell death. For example, a value of 40 represents 60% growth inhibition. A value of 0 means no net growth occurred over the course of the experiment. A value of -40 indicates 40% of cells at the beginning of the experiment died by the end of the experiment. A value of -100 means all cells are dead at the end of the experiment.
NCI-60 Human Tumor Cell Lines Screen was performed using the standard one-dose NCI protocol, which is described in more detail at https://dtp.cancer.gov/discovery_development/nci-60/default.htm.
Compounds with GIPRCNT values below 10 were considered active. Activity score was based on GIPRCNT using the following formula: […]
Score is 0 for GIPRCNT values of 100 or above, 50 for GIPRCNT values of 0, and 100 for GIPRCNT values of -100.

Compound | growth
Cc1c(C(=O)/C=C/c2ccc(Cl)cc2)nnn1-c1ccc2oc(=O)ccc2c1 | 108%
Cc1ccc2c(n1)C(=O)C(Cl)=C(Nc1ccccc1C(=O)OC(C)(C)C)C2=O | -66.1% (active)
COc1ccc(/C(=N\NC(N)=S)c2ccc(Cl)cc2)cc1OC | 0.963% (active)
N#Cc1c(-c2ccc(Br)cc2)cc(-c2c[nH]c3ccccc23)nc1N | 51.5%
COc1ccc2[nH]cc(-c3nc(N)nnc3-c3cn(C)c4ccc(Br)cc34)c2c1 | 20%
O=C(O)c1ccc(-n2c(=O)n(-c3cccc(C(F)(F)F)c3)c(=O)c3cc(-c4ccc(F)cc4F)ccc32)cc1 | 65.1%
C#CCOc1ccccc1C(OC(=O)c1ccccc1)C(=O)NC(C)(C)C(C)(C)C (stereo not given) | 85.1%
CCNC(=O)Oc1ccc(/C(=C(/C)c2ccc(OC)cc2)c2ccc(OCCN3CCCCCC3)cc2)cc1 | -41.1% (active)
CC1=C(C)C(=O)C(Nc2cccc(C(=O)OC(C)(C)C)c2)=C(Cl)C1=O | 118%
CC(C)C(/C=C/c1[nH]ncc1-c1cc(Cl)ccc1O)N1CCOCC1 (stereo not given) | 109%
Cc1ccc(C(=O)Nc2ccc(CNCCN3CCOCC3)c(C(F)(F)F)c2)cc1C#Cc1cnc2cccnn12 | -18.8% (active)
O=[N+]([O-])c1ccc(NC(=S)NNC(=S)Nc2ccc(F)cc2)cc1 | 115%
Cc1[nH]c(C(=O)Nc2ccccc2OCc2cccc(C(=O)NC3CCNC3)c2)c(Cl)c1Cl (stereo not given) | -43.3% (active)
NCCNC(=O)c1cccc(COc2ccccc2NC(=O)c2cc(Br)c(Br)[nH]2)c1 | 110%
CCCCSC1=C(Cl)CN(c2ccc(Cl)cc2)C1=O | 125%
CC[C@]12CC(C(=O)OC)=C3Nc4ccccc4[C@@]34CCN(C14)[C@@H]1c3cc4c(cc3O[C@@H]1[C@H]2O)NC1=C(C(=O)OC)C[C@@]2(CC)C3N(CC[C@@]143)C[C@H]1O[C@H]12 (stereo not given in full) | -1.32% (active)
Cc1csc(/N=C(N)/N=C(\N)c2cccc(Br)c2)n1 | 95.3%
CC(C)=CCC[C@](C)(O)[C@H]1CC[C@]2(C)[C@@H]1CC[C@@H]1[C@@]3(C)CC[C@H](N)C(C)(C)[C@@H]3CC[C@]12C | -31.4% (active)
CCNC(=O)Oc1ccc(/C(=C(/C)c2ccc(Cl)cc2)c2ccc(OCCN3CCCCCC3)cc2)cc1 | -74.5% (active)
COc1ccc2sc(NC(=O)CCCCCCNC(=O)C(O)(O)C(F)(F)F)nc2c1 | -69.9% (active)

Compound | growth
O=C(/C=C/Nc1ccc(S(=O)(=O)Nc2ncccn2)cc1)c1ccc(N=Cc2c(O)[nH]c3ccccc23)cc1 | 117%
CN1c2ccccc2Sc2cc(/C=N/Nc3ccnc4cc(Cl)ccc34)ccc21 | 101%
COc1ccc2[nH]cc(-c3nn4cc(-c5ccncc5)nc4s3)c2c1 | 47%
Brc1cc(-c2cc(-c3ccc4c(c3)OC=CO4)[nH]n2)cs1 | 98.5%
COc1ccc(C(C)=C(c2ccc(OCCN3CCCCCC3)cc2)c2ccc(OCCN3CCCCCC3)cc2)cc1 | -60.8% (active)
Cc1ccc(C)c(NC2=C(Cl)C(=O)c3nc(C)ccc3C2=O)c1 | 107%
COc1ccc(/C(=N\N=C(N)N)c2ccc(Cl)cc2)cc1OC | 80%
CC(=O)N(O)CCCCCNC(=O)CCC(=O)N(O)CCCCCNC(=O)CCC(=O)N(O)CCCCCN(CCCCCCCCCC[P+](c1ccccc1)(c1ccccc1)c1ccccc1)CCCCCCCCCC[P+](c1ccccc1)(c1ccccc1)c1ccccc1 | -43.4% (active)
CC(=O)C1=C(C)NC(NNc2ccccc2)=NC1c1ccc([N+](=O)[O-])cc1 (stereo not given) | 106%
CCOC(=O)c1ccc(NC2=CC(=O)C(C)=C(C)C2=O)cc1 | 115%
O=C(CSc1nnc(-c2ccc(Cl)cc2)n1-c1ccccc1)Nc1cccc(F)c1 | 80.1%
CCOC(=O)c1c(NC(=O)c2ccc(C(F)(F)F)cc2)sc2c(CN3CCN(C)CC3)c(O)ccc12 | -67.5% (active)
CCN(CC)c1ccc(/C=N/NC(=O)c2ccc(S(N)(=O)=O)cc2)c(O)c1 | 14.3%
CS(=O)(=O)c1ccc(/C(=N/N=C(N)N)c2ccc(F)cc2)cc1 | 88%
Brc1cc(-c2cc(-c3ccc4c(c3)OCCO4)[nH]n2)cs1 | 57.8%
CN1CCN(Cc2ccc(NC(=O)c3cncc(C#Cc4cnc5ccc(N)nn45)c3)cc2C(F)(F)F)CC1 | -41.8% (active)
CN1CCN(Cc2ccc(NC(=O)c3cncc(C#Cc4cnc5ccc(OC6CCOCC6)nn45)c3)cc2C(F)(F)F)CC1 | -82.8% (active)
COc1cc(/C=N\NC(=O)c2ccc3nc(-c4ccc(Br)cc4)[nH]c3c2)cc(OC)c1OC | 32.5%
Cc1ccsc1[C@H]1c2[nH]c3ccccc3c2C[C@H]2C(=O)N(CCCCCCC(=O)NO)CC(=O)N12 | 96.5%
CCN(CC)CCOc1ccc(C(=C(C)Cc2ccc(OC)cc2)c2ccc(OCCN(CC)CC)cc2)cc1 | -78.2% (active)
